Screens deposited in PubChem by National Center for Advancing Translational Sciences (NCATS).
Many of the other results were omitted from the sample, so hits are more common in it than they were.
Pf Dd2 inh: inhibitors of Plasmodium falciparum Dd2 growth | P. falciparum Dd2 growth, SYBR Green, 72 h | AID 1347417 | Potency, µM (highest dose often 28.9 µM), for the others: top-dose activity, negative = inhibition, most hits filed as inhibitors | 120,000 compounds, 4.3% hits; active = well fitted inhibition curve with a large enough effect;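 note: plate controls were DMSO vehicle for no effect and reference drug for full effect; nearly all actives have a fitted effect of over 65% in size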
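Infected erythrocytes (Dd2, 0.3% parasitemia, 2.5% hematocrit final) are added to compound in RPMI-1640/Albumax II medium, grown 72 h at 37C in low oxygen, then lysed with saponin/Triton-X containing SYBR Green and read by fluorescence.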
* marks the source's active call; other numbers are inactive results; i = inactive; [ ] = dose if it differs, or a comment. Potency is the fitted concentration of half-maximal effect.

SMILES | Pf Dd2 inh
COC(=O)c1ccc2c(c1)N(Cc1ccc(Cl)cc1)C(=O)c1ccccc1S2 | 24%
COCCN1Cc2ccc(Nc3ccc(OC)cc3)nc2C(C)(C(=O)NC(C)C)C1 (stereo not drawn) | 13µM*
O=C(Nc1ccc2c(N3CCOCC3)ncnc2c1)c1cccc(Br)c1 | 0.89µM*
CNC(=O)[C@@H]1C[C@H](Oc2ccccc2)CN1C(=O)c1cccnc1 | -18%
Cc1ccc(C(=O)N[C@@H](Cc2ccccc2)C(=O)N2CCCOCCNC(=O)CC2)s1 | -20%
O=C(NCc1nnc2ccc(-c3ccc(Cl)cc3)nn12)c1ccco1 | i
O=C(c1ccccn1)N1CCn2c(nn(-c3ccc(F)cc3F)c2=O)C1 | i
COc1ccc(OC)c2nc(-c3cccc(Cl)c3)c(CN3CCC(O)CC3)cc12 | i
Cc1ccc(CN(Cc2cccn2-c2nnc(N3CCCC3=O)s2)C(=O)Nc2ccccc2Cl)cc1 | 11µM*
COc1ccc(C(=O)NCC2Cn3cccc3C(=O)N2CC(C)C)cc1 (stereo not drawn) | -5%
Cc1cccc(Nc2nc(N)nc(N)c2S(=O)(=O)c2ccccc2)c1 | i
COCC1CN(C2CCC2)CC12CCN(C(=O)c1cccc(C)c1)CC2 (stereo not drawn) | 8.9µM*
CC(=O)c1cccc(NC(=O)Cn2cccc2-c2nc(-c3ccc4c(c3)OCO4)no2)c1 | i
CC1=C[C@@H](CNS(=O)(=O)c2ccccc2)[C@H](C(C)C)C[C@H]1CC(=O)NCCN(C)C | -11%
C#CCN(C)C(=O)C[C@@H]1CCNC[C@@H]1Cc1cc(COc2ccccc2)on1 | 10µM*
CC(=O)N1CCC2(CC1)CN(C(=O)N(C)C)Cc1ccccc1O2 | 6%
CN(C)CCNC(=O)c1ccc(-n2c(-c3ccccc3)cc3c2CCCCC3)cc1 | 0.35µM*
COc1nccc(N2CCC(CC(=O)NCCN3CCCCC3)CC2)n1 | -27%
COc1ccc(C(=O)Nc2cnc(-c3ccc(Cl)cc3)nc2)cc1 | i
COc1ccc(Cl)cc1S(=O)(=O)N1CCc2nn(C)c(=O)n2CC1 | 48%
C=CCNC(=O)Cc1ccc(N(Cc2ccccc2)C(=O)c2ccco2)cc1 | i
O=C(NCCCN1CCCCC1)c1[nH]c2ccccc2c1Sc1ccc(Cl)cc1 | i
CNC(=O)c1ccc2c(c1)N(Cc1ccccc1Cl)C(=O)c1ccccc1S2 | i
COc1ccc(-c2nc(C)nc3c2CN(C(=O)c2ccccn2)CC3)cc1 | 3%
Cc1ccc(C(=O)N2C(C(=O)NC(C)C)COC23CCN(C(=O)c2cccc([N+](=O)[O-])c2)CC3)cc1 (stereo not drawn) | i
SMILES | Pf Dd2 inh
O=C(c1ccc(Cl)nc1)N1CCCC(c2nn(-c3ccc(F)cc3)c(=O)[nH]2)C1 (stereo not drawn) | -16%
COc1ccccc1Nc1nn2c(=O)c3ccc(C(=O)Nc4ccc(F)cc4)cc3nc2s1 | 31%
CN(C)c1ncnc2sc3c(c12)CCN(Cc1ccco1)C3 | 4µM*
C[C@H]1[C@@H]2[C@@H](O)C([C@H](C)C(=O)N3CCCC3)CC[C@@]2(C)CC[C@@H]1NC(=O)Nc1cccc(F)c1 (stereo partly drawn) | i
COCCNC(=O)c1coc(COc2ccc3c(c2)C(c2ccc(C)cc2)N(C(=O)C2CC2)CC3)n1 (stereo not drawn) | i
COc1ccc(C[C@H](NC(=O)C2=C[C@@H](NC(=O)Nc3ccccc3Br)[C@@H](O)[C@H](O)C2)C(N)=O)cc1 | 3%
CC(Cn1ccnc1-c1cn(C2CCNCC2)nn1)Oc1cccnc1 (stereo not drawn) | -6%
CC(=O)N1CCc2c(sc(NC(=O)CSc3ccccc3)c2-c2nc3ccccc3s2)C1 | 2µM*
Cc1ccc2nc(CO[C@H]3CN(Cc4ccc(S(C)(=O)=O)cc4)C[C@H]3F)[nH]c2c1 | i
COCCN1CCCN(C(=O)c2ccoc2)c2ccccc21 | -24%
O=C(Nc1ccccc1)c1cnc2c(c1)N(C(=O)Cc1ccc(O)cc1)CCC2 | -20%[44.1 µM]
COc1cccc(N2C(=O)CSC23C(=O)N(CC(=O)Nc2cc(C)ccc2C)c2ccccc23)c1 (stereo not drawn) | 8.9µM*
CCOCCCNc1nc2cc(OC)c(OC)cc2c2nc(-c3ccccc3)nn12 | 0.28µM*
CC1=NOC2(CCN(Cc3ccc(F)cc3)CC2)C1 | i
CN1c2cc(C(N)=O)ccc2C(=O)N2CCCC21 (stereo not drawn) | 21%
N#Cc1cccc(CN[C@@H]2CO[C@H](CNC(=O)c3ccncc3)[C@H]2O)c1 | -10%[44.1 µM]
C[C@H]1[C@@H]2[C@H]3OC(=O)[C@@H](C)[C@@H]3CC[C@@]2(C)CC[C@@H]1NC(=O)C1CCCCC1 | i
CNC(=O)c1c(NC(=O)Cc2coc3ccc(OC)cc23)sc2c1CCCC2 | -19%
COc1ccc(-c2noc([C@@H]3C[C@H](NCc4ccc(S(C)(=O)=O)cc4)CN3C)n2)cc1 | -13%
O=C(c1ccncc1)N1CC2CCC(C1)N2Cc1cccc(-c2ccsc2)c1 | 8%
COCCNC(=O)c1nc(-c2cccnc2)c2cnccn12 | 0%[44.1 µM]
O=C1NC2(CCN(C(=O)c3ccc(F)cc3)CC2)COc2ccccc21 | -12%
COCCC(=O)N1CCCC(Cc2nc(C3CCOCC3)no2)C1 (stereo not drawn) | 18%
O=C1CCN(S(=O)(=O)c2ccccc2)CCCN(C(=O)Nc2ccc3c(c2)OCCO3)CCN1 | 4%
COc1ccc(CCNC(=O)C2CCN(c3cn[nH]c(=O)c3)C2)cc1OC (stereo not drawn) | -7%
SMILES | Pf Dd2 inh
CCc1ccccc1Nc1sc(C(=O)c2cccc(OC)c2)c(N)c1S(=O)(=O)c1ccccc1 | 11µM*
CC[C@@H]1[C@@H](NC(=O)c2oc(COc3ccccc3)cc2C)[C@@H]2CCO[C@H]12 | -19%
O=C1NC(=NC2CCCC2)C2(CCN(CC3CC3)CC2)N1c1cc(F)cc(F)c1 | -8%
Cc1ccc(CCN2CCCCC23Cc2ccccc2CN([S+](C)(=O)[O-])C3)cc1 (stereo not drawn) | 10µM*
O=C1CSC2(C(=O)N(Cc3cccc(C(F)(F)F)c3)c3ccccc32)N1c1ccc(F)c(F)c1 (stereo not drawn) | 11µM*
O=C(C1CCC1)N1CCCC1c1nc(C2CCOCC2)no1 (stereo not drawn) | -11%
O=C1CCN(C(=O)c2cccnc2)CCCC(c2nc(-c3ccccc3)no2)CCN1 (stereo not drawn) | i
COCCOCc1nc(C2CCCCN2C(=O)Nc2cccc(Cl)c2)no1 (stereo not drawn) | i
Cc1ccc(CN2CCCOCCNC(=O)[C@@H]3CCCC[C@@H]32)s1 | 5µM*
COc1ccc(NC(=O)c2cccn2-c2nnc(N3CCCCC3)s2)cc1Cl | 6%
CC(C)C(=O)N1CCCC2(Cc3ccccc3CN2[S+](=O)([O-])c2ccccc2)C1 (stereo not drawn) | -19%
CCC1=Nc2cc(C(=O)NCCCOC)ccc2Sc2ccc(Br)cc21 | -28%
